# Assay results: PubChem BioAssay AID827 (SRMLSC, 2007)
# Screen size: about 140,000 compounds; about 1,700 (1.2%) were called active. The full list was thinned out, with actives kept by preference. Values without a mark were called inactive.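 Rule for the calls: active = viability at or below a set limit, 4 SD under the median of all tested compounds (cut at about 3.7% in these data); inactive = the rest.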
# Test: viability loss in PTEN-deleted colon tumor cells – cell-based, HCT116, CellTiter-Glo, primary screen (AID 827);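 note: PTEN knockout HCT116 line with beta catenin targeted HCT116 as companion control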
# Details: HCT116 PTEN-null viability, 60 h, at 10 µM, hits give low values
row,Compound,viability
1,CC(=O)c1ccc(NC(=S)NC(=O)CC(C)C)cc1,98.8%
2,CC(=O)c1c(N2CCN(c3ccc(F)cc3)CC2)nc(=S)n(-c2ccccc2)c1C,93%
3,CCn1c(SCc2ccc(C)cc2)nnc1-c1nn(-c2ccccc2)ccc1=O,87.8%
4,Cc1nn(C)c(C(=O)NNC(=S)NC2CCCCC2)c1Cl,95.4%
5,COc1ccccc1N1CCN(Cc2nnnn2CCc2ccccc2)CC1,104%
6,c1ccc2cc3c(NCCN4CCOCC4)ccnc3cc2c1,3.31% (active)
7,O=C(Cc1ccccc1)Nc1cccc(C(=O)N/N=C/c2ccco2)c1,92.6%
8,OC(CNCC1CCCO1)Cn1c2ccc(Br)cc2c2cc(Br)ccc21 (stereo not drawn),1.31% (active)
9,CSCCC(NC(=O)COc1ccccc1)C(=O)Nc1ccc(C)cc1 (stereo not drawn),96.1%
10,COc1ccc(CCN(C(=O)COc2ccccc2)c2nc(-c3ccccc3)cs2)cc1OC,74.5%
11,N=C1C(=O)OCC1c1ccccc1NC(=O)CN1CCCCC1 (stereo not drawn),83.9%
12,C=CCNC(=S)NNC(=O)c1ccc(Br)o1,94.9%
13,CCOC(=O)/C(=C\c1ccc([N+](=O)[O-])cc1)C(=O)c1cc(C(C)=O)c(Nc2ccccc2)s1,1.45% (active)
14,CCCCOc1ccc(C(=O)NCc2ccncc2)cc1,70.3%
15,CCOC(=O)/C(N=Nc1cc(C(=O)O)cc(C(=O)O)c1)=C(\O)CCl,101%
16,O=C(/C=C/c1ccc(Cl)cc1Cl)c1cccnc1,0.59% (active)
17,O=C(CCCN1C(=O)c2cccc3cccc(c23)C1=O)N1CCN(Cc2ccc3c(c2)OCO3)CC1,89.4%
18,O=C(Nc1cccc2ccccc12)N1CCN(Cc2ccc3c(c2)OCO3)CC1,1.32% (active)
19,O=[N+]([O-])c1ccc(C=Nc2ccc(Cl)cc2Cl)s1,2.41% (active)
20,C/C(=N\NC(=O)c1ccc(CSc2nc(C)cc(C)n2)cc1)C1CCCCC1,93%
21,Cc1cc(C)cc(OCC(=O)Nc2nc3ccc([N+](=O)[O-])cc3s2)c1,103%
22,Fc1ccccc1/C=C1\CCCC2=C1Nc1ncnn1C2c1ccccc1F (stereo not drawn),2.48% (active)
23,O=C(Nc1c2c(nc3ccccc13)CCCC2)c1ccccc1Br,86.9%
24,CCn1nc(C)c(/C=N/NC(=O)Cc2ccc(Cl)cc2)c1C,91.7%
25,C=CCOc1ccc(/C=N/NC(=O)C(C)Sc2ccccn2)cc1OCC (stereo not drawn),103%

row,Compound,viability
1,COc1ccc2nc(NC(=O)[C@@H]3CCCN3C(=O)c3cccs3)sc2c1,85.2%
2,Cc1cc(C)cc(NC(=S)NCc2ccc(F)cc2)c1,78.2%
3,Cc1ccc(/C=C/C(=O)Nc2cc(S(=O)(=O)N3CCCCCC3)ccc2OCC(F)(F)F)o1,75.3%
4,CN1CCN(CCCNC(=O)c2cc3c(=O)oc4ccccc4c3s2)CC1,109%
5,O=C(O)c1cccc(S(=O)(=O)Nc2ccc(O)cc2Sc2nc3ccccc3s2)c1,94%
6,CCCCc1nc(NCc2ccccc2)c(C#N)c2c1CCCC2,82.1%
7,CCOc1ccc(NC(=O)CCC(=O)N/N=C/c2ccc([N+](=O)[O-])s2)cc1,6.05%
8,O=C(NCCOCc1ccc(Cl)cc1)c1ncn[nH]1,101%
9,O=C1C2C3C=CC(C4CC34)C2C(=O)N1c1nccs1 (stereo not drawn),101%
10,COc1ccccc1NC(=O)CCCc1c[nH]c2ccccc12,92.8%
11,CC(=O)c1cc(-c2ccccc2)n(CCC(=O)NC2CCCCCC2)c1C,74.8%
12,Cc1ccc(CN2C(=O)N/C(=C/c3cc(C)n(-c4ccccn4)c3C)C2=O)cc1,84.5%
13,O=C1/C(=C\c2ccccc2Cl)SC(=S)N1CCC(=O)N1CCCc2ccccc21,2.6% (active)
14,O=C(O)c1cnn2c(C(F)(F)F)cc(-c3ccccc3)nc12,95.3%
15,O=C(NC(Nc1nc2ccc([N+](=O)[O-])cc2s1)(C(F)(F)F)C(F)(F)F)c1ccccc1,1.46% (active)
16,CCOc1ccc2nc(Nc3nc4ccc(NC(C)=O)cc4s3)sc2c1,90.5%
17,COCCNc1nc(N)c([N+](=O)[O-])c(NCCO)n1,100%
18,COc1ccccc1CNC(=O)CN1CCC(n2cnc3cc(F)ccc32)CC1,101%
19,C/C(=N/NS(=O)(=O)c1ccccc1)c1ccc(NC(=O)C(F)(F)F)cc1,96.4%
20,COc1ccc(C2CC(c3ccccc3)=NN2C(=O)CSc2nccc(=O)[nH]2)cc1 (stereo not drawn),101%
21,O=C(Cc1ccc(Cl)c(Cl)c1)Nc1ccc(SC(F)F)cc1,26.6%
22,Cc1cc(C)c2nc(SCCC#N)nc(C)c2c1,109%
23,c1ccc2c(c1)CSc1sccc1C2=C1CCNCC1,4.26%
24,O=C(c1cncc(Br)c1)N1CCN(c2ccc([N+](=O)[O-])cc2)CC1,83.7%
25,O=C(c1cccc2ccccc12)N1CCN(c2ccccc2F)CC1,90.8%

row,Compound,viability
1,COc1ccc(C2CC(c3ccccc3)=NN2C(=O)c2ccc(Cl)c([N+](=O)[O-])c2)cc1 (stereo not drawn),10.4%
2,COc1cc(/C=N\NC(=O)CNC(=O)c2cccc([N+](=O)[O-])c2)ccc1O,98.5%
3,O=C(COC(=O)/C(=C/c1cccs1)c1cccs1)NCc1ccccc1Cl,91.8%
4,O=C(Nc1cccc2ccccc12)c1onc2c1CCCC2,0.29% (active)
5,Cc1c(C(=O)NCCCc2ccccc2)cccc1[N+](=O)[O-],44.8%
6,Cc1[nH]n(-c2ccccc2)c(=O)c1/C=N/NC(=O)c1ccoc1C,3.19% (active)
7,CCn1c(/C=C/c2ccc([N+](=O)[O-])o2)nc2ccccc2c1=O,2.45% (active)
8,COC(=O)c1sc2ncccc2c1OCc1ccc(Cl)cc1Cl,63.7%
9,Cc1ccc(C)c(NC(=S)NCC(c2cccnc2)N2CCOCC2)c1 (stereo not drawn),92.3%
10,O=C(CSc1nc2ccc([N+](=O)[O-])cc2[nH]1)c1ccc(Cl)cc1,103%
11,N=c1c2c(-c3ccccc3)c(-c3ccccc3)n(Cc3ccccc3)c2ncn1CCCO,1.76% (active)
12,COc1cccc(/C=N/NC(=O)c2cccc([N+](=O)[O-])c2)c1OS(=O)(=O)c1ccc(C)cc1,71.7%
13,CC(=O)NC1=NN(C(C)=O)C(C)(CCS(=O)(=O)c2ccc(Cl)c(Cl)c2)S1 (stereo not drawn),94.7%
14,O=C(COC(=O)[C@H](Cc1ccccc1)NC(=O)c1cccs1)Nc1cc(F)ccc1F,91.4%
15,Cc1c(Cl)cnc(NC(=O)COC(=O)c2ccc(S(=O)(=O)NCc3ccco3)cc2)c1Cl,85.2%
16,CCCCCC(=O)NC(=S)NNC(=O)c1ccc([N+](=O)[O-])cc1,37.4%
17,O=C(/C(=C/c1cccc(Cl)c1)c1nc2ccccc2[nH]1)c1ccccc1,1.59% (active)
18,COc1ccc(C/C(C)=N/NC(=O)c2cc(C)oc2C)cc1,98.5%
19,COc1ccccc1-n1nnnc1S(=O)(=O)Cc1ccc(Cl)cc1,3.39% (active)
20,CCCCN(C)CCC(=O)Nc1ccc(Cl)cc1,91.2%
21,COC(=O)NNC(=O)C1CCC(C)CC1 (stereo not drawn),97%
22,COc1ccccc1OCC(=O)OCn1c(SC)nnc(C)c1=O,98.3%
23,O=C(NCCc1ccccn1)c1cc(-c2ccc(Cl)cc2)nc2ccccc12,98.1%
24,Cc1ccc(Cl)cc1N1CCN(C(=O)c2cccc3c(=O)c(C)c(-c4ccccc4)oc23)CC1,1.24% (active)
25,CCOC(=O)c1ccc(N/C(=N/S(=O)(=O)c2ccccc2)c2ccccc2)cc1,102%

row,Compound,viability
1,CC(C)(C)c1ccc(C(=O)CSc2ncn[nH]2)cc1,94.8%
2,Cc1ccc(C)c(NC(CC(=O)c2ccccc2)C(=O)OCC(=O)c2cccs2)c1 (stereo not drawn),85%
3,CC(C)=C(NC(=O)c1ccccc1)C(=O)N/N=C(\C)c1ccccc1O,88.4%
4,COc1ccc(CC(=O)N/N=C(\C)c2ccccn2)cc1,4.88%
5,N#C/C(=C(/O)COC(=O)COc1ccc(Cl)cc1)c1nc2ccccc2[nH]1,5.27%
6,Cn1c(C(=O)NCCN2CCc3ccccc3C2)cc2c(=O)[nH]c3ccccc3c21,75.8%
7,Cc1ccc(OCc2nnc(SC3CCc4ccccc4C3=O)n2C)cc1 (stereo not drawn),85.3%
8,COc1ccccc1/C=N\Nc1cc(C)nc(-n2nc(C)cc2C)n1,2.6% (active)
9,COc1ccc(S(=O)(=O)Nc2ccc(O)c(Sc3nc4ccccc4s3)c2)cc1,78.8%
10,Cn1cc([N+](=O)[O-])c(C(=O)Nc2cnn(Cc3ccc(F)cc3)c2)n1,3.56% (active)
11,CCC(=O)/C=C1\Sc2ccccc2N1CC,95.3%
12,O=C(Cc1ccccc1)NNS(=O)(=O)c1ccc([N+](=O)[O-])cc1,101%
13,COc1ccc(CC(=O)Nc2ccc(C(=O)NC(C)(C)C)cc2)cc1,92.4%
14,CCCNC(=O)OC[C@H]1O[C@H](CCO/N=C/[C@@H](NS(=O)(=O)c2ccc(C)cc2)[C@H](C)/C=C/CC(=O)OC)C=C[C@@H]1Oc1ccc(OC)cc1,0.23% (active)
15,CSc1nc(C)cc(SC(C(C)=O)C(=O)Nc2ccccc2)n1 (stereo not drawn),88.1%
16,O=[N+]([O-])c1c(NCCO)cc(Sc2nc3ccccc3s2)c2nonc12,1.48% (active)
17,COC(=O)Cc1ccc(NC(=S)NCc2ccc(Cl)cc2)cc1,83.4%
18,Cc1[nH]c(=O)c(C(=O)/C=C/c2ccccc2)c2c1CCCC2,1.81% (active)
19,O=[N+]([O-])c1cccc(S(=O)(=O)N2CCCCCC2)c1,86.5%
20,N=C(N)SCc1cccc2ccccc12,87.8%
21,S=C(NCc1ccc(Cl)cc1)NC1CCCCC1,77.6%
22,Cc1cc(C)c2c(n1)sc1c(=O)n(-c3ccccc3)c(=O)[nH]c12,97.1%
23,O=C(/C=C/Sc1ncn[nH]1)c1ccc(Cl)cc1,2.52% (active)
